About 83,000 compounds went through this panel and 20% of them were active in at least one assay; those are over-represented in the sample as a whole.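 The endpoint reported here, percent growth, reads 100 for growth as untreated, 0 for no net growth and -100 for all cells dead.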 Unmarked numbers belong to inactive results. Activity calls are given as the source filed them. Rule for the calls: active = growth percent below 10; inactive = the rest.

Data on nine compounds can be found in PubChem BioAssay (NCI).

Among the test systems are HCT-15 colon; HT29 colon; SNB-75 CNS; SNB-19 CNS; U251 CNS; SK-MEL-5 melanoma; LOX IMVI melanoma; SK-MEL-28 melanoma; SK-MEL-2 melanoma; SN12C renal; UO-31 renal; TK-10 renal; ACHN renal; CAKI-1 renal; A498 renal; CCRF-CEM leukemia; MOLT-4 leukemia; UACC-62 melanoma; PC-3 prostate; EKVX NSCLC.
Common to all, as to assay: NCI-60 one-dose screen, 48 h (100 = growth as untreated, 0 = no growth, -100 = all killed)
Holding throughout (details): 10 µM unless noted

As for `COc1ccc(/C=C2\CN(Cc3cn(CCCNc4ccnc5cc(Cl)ccc45)nn3)C/C(=C\c3ccc(OC)c(OC)c3)C2=O)cc1OC`, the growth in the assay on HCT-15 colon was 9.96% (active); in the assay on HT29 colon, -40.1% (active); in the assay with SNB-75 CNS, 42.6%; in the assay with SNB-19 CNS, 33%; with U251 CNS it was 0.724% (active); in the assay on SK-MEL-5 melanoma it was 5.86% (active). Further, the growth was -68.9% (active) in the assay on LOX IMVI melanoma; 40.1% with SK-MEL-28 melanoma; 27.7% in the assay with SK-MEL-2 melanoma; -38% (active) in the assay with SN12C renal; 33.2% in the assay with UO-31 renal; 14.3% with TK-10 renal. In addition, the growth was -38% (active) with ACHN renal; 31% with CAKI-1 renal; 23.5% in the assay on A498 renal; -15.2% (active) in the assay with CCRF-CEM leukemia; -13% (active) with MOLT-4 leukemia.
Regarding `Cc1nc2cc(Nc3nc(NCCN)nc(Nc4ccc(F)cc4)n3)ccc2n1Cc1ccccc1`, the growth in the assay with HCT-15 colon was 100%; in the assay on HT29 colon it was 35.1%; with SNB-75 CNS it was 84.2%; in the assay on SNB-19 CNS, 91.6%; in the assay on U251 CNS, 77.4%; with SK-MEL-5 melanoma it was 86.6%. Besides, the growth in the assay with LOX IMVI melanoma is 58.2%; with SK-MEL-28 melanoma it was 107%; in the assay on SK-MEL-2 melanoma it was 90.5%; in the assay with SN12C renal, 85.1%; in the assay on UO-31 renal, 89.3%; with TK-10 renal it was 101%. The growth was 96.8% in the assay with ACHN renal; 94.2% with CAKI-1 renal; 67.4% in the assay on A498 renal; -13.7% (active) with CCRF-CEM leukemia; -14.4% (active) in the assay with MOLT-4 leukemia.
Consider `COc1cc(NC(=O)COc2ccccc2)c(C(N)=O)cc1OC`, for which the growth in the assay with HCT-15 colon is 30.1%; in the assay with HT29 colon it was 1.53% (active); with SNB-75 CNS, 17.9%; in the assay with SNB-19 CNS, 56%; in the assay with U251 CNS, 17.8%; with UACC-62 melanoma it was 51.9%. Further, the growth in the assay on LOX IMVI melanoma was 59.1%; in the assay with SK-MEL-28 melanoma, 70.1%; in the assay with SK-MEL-2 melanoma it was 9.86% (active); in the assay with SN12C renal, 44.7%; in the assay with UO-31 renal it was 51.3%; with ACHN renal it was 54.9%. The growth is 37.1% in the assay on CAKI-1 renal, 4.84% (active) with A498 renal and 26.9% in the assay on MOLT-4 leukemia.
In the case of `COc1ccc(/C=C2\CN(Cc3cn(CCCNc4ccnc5cc(Cl)ccc45)nn3)C/C(=C\c3ccc(OC)cc3)C2=O)cc1`, the growth was 67.6% with HCT-15 colon; 14.6% with HT29 colon; 70.1% in the assay with SNB-75 CNS; 72.9% in the assay with SNB-19 CNS; 41.3% with U251 CNS; 52.7% with SK-MEL-5 melanoma. The growth with LOX IMVI melanoma was 35.5%; in the assay with SK-MEL-28 melanoma it was 80.5%; in the assay on SK-MEL-2 melanoma, 90.4%; in the assay on SN12C renal, 67%; in the assay with UO-31 renal, 54.7%; with TK-10 renal it was 94.9%. Further, the growth was 79.6% with ACHN renal; 92.6% with CAKI-1 renal; 52.9% with A498 renal; 1.02% (active) in the assay on CCRF-CEM leukemia; 32.2% in the assay on MOLT-4 leukemia.
Consider `CN1CCn2c(c(Sc3ccc(C(=O)NO)cc3)c3ccccc32)C1=O`, for which the growth in the assay with HCT-15 colon was 14.6%; in the assay with HT29 colon it was 44.3%; in the assay with SNB-75 CNS it was -17.2% (active); in the assay with SNB-19 CNS it was -26.4% (active); with U251 CNS it was -60.5% (active); in the assay with UACC-62 melanoma, -61.4% (active). The growth in the assay on LOX IMVI melanoma was -44.2% (active); with SK-MEL-28 melanoma, -33.4% (active); in the assay on SK-MEL-2 melanoma it was -43.3% (active); in the assay on SN12C renal, -3% (active); with UO-31 renal, 59%; in the assay with ACHN renal, 36.6%. Besides, the growth is 50.5% in the assay with CAKI-1 renal, 4.23% (active) in the assay on A498 renal, -6.26% (active) in the assay on CCRF-CEM leukemia and 1.98% (active) in the assay with MOLT-4 leukemia.
Take `COc1cccc(C2C3=C(COC3=O)N(CCO)c3cc4c(cc32)OCO4)c1` (stereo not given): the growth with HCT-15 colon was 18.2%; in the assay with HT29 colon, 0.226% (active); in the assay on SNB-75 CNS it was -19.9% (active); in the assay with SNB-19 CNS, 25.6%; with PC-3 prostate, 32.4%; in the assay with SK-MEL-5 melanoma, 30.8%. The growth in the assay on UACC-62 melanoma is 18.3%; in the assay with LOX IMVI melanoma, 53.8%; with SK-MEL-28 melanoma, 50.5%; in the assay with SK-MEL-2 melanoma, 33%; in the assay with EKVX NSCLC, 36.2%; in the assay with SN12C renal it was 46.7%. Further, the growth with UO-31 renal was 57.7%; in the assay with TK-10 renal, 59.8%; in the assay with ACHN renal, 48.4%; in the assay on CAKI-1 renal, 30%; in the assay on A498 renal, -5.85% (active); in the assay with CCRF-CEM leukemia it was 21.3%. Moreover, the growth in the assay on MOLT-4 leukemia was 27.1%.
Turning to `O=c1c2c(=NCCN3CCCC3)cc3c(=O)n(CCCN4CCOCC4)c(=O)c4ccc(c(O)n1CCCN1CCOCC1)c2c4-3`, the growth in the assay on HCT-15 colon is -11.8% (active); with HT29 colon it was -16.9% (active); with SNB-75 CNS, -88.8% (active); in the assay with SNB-19 CNS, 1.06% (active); in the assay with U251 CNS, 5.11% (active); with SK-MEL-5 melanoma, -14.9% (active). Besides, the growth is -49.7% (active) in the assay with UACC-62 melanoma; -6.84% (active) in the assay on LOX IMVI melanoma; -32.9% (active) with SK-MEL-28 melanoma; -27.2% (active) in the assay with SK-MEL-2 melanoma; -12.8% (active) in the assay on EKVX NSCLC; 4.69% (active) with SN12C renal. Moreover, the growth in the assay on UO-31 renal was 0.795% (active); with ACHN renal, 2.23% (active); with CAKI-1 renal it was 8.73% (active); in the assay with A498 renal, -78.9% (active); in the assay with CCRF-CEM leukemia, 1.35% (active); in the assay on MOLT-4 leukemia, 2.58% (active).
Take `Cn1c2c(cc(S(=O)(=O)c3ccccc3)c1=O)CCc1c-2cnn1-c1ccccc1Cl`: the growth in the assay on HCT-15 colon is 95.9%; in the assay with HT29 colon it was 104%; in the assay on SNB-75 CNS it was 92.5%; in the assay with SNB-19 CNS, 96.2%; in the assay on PC-3 prostate it was 93.5%; with SK-MEL-5 melanoma, 105%. Moreover, the growth is 93.4% in the assay on UACC-62 melanoma; 107% in the assay on LOX IMVI melanoma; 104% in the assay with SK-MEL-28 melanoma; 105% with SK-MEL-2 melanoma; 97.8% in the assay with SN12C renal; -16% (active) with UO-31 renal. For the same compound, the growth in the assay on TK-10 renal is 122%; with ACHN renal, -31% (active); with CAKI-1 renal, 54.7%; in the assay on A498 renal, 86.5%; with CCRF-CEM leukemia, 96.4%; with MOLT-4 leukemia it was 90.7%.
Regarding `O=C(Nc1ccc(F)cc1)c1ccc(C(=O)Nc2ccc(F)cc2)cc1`, the growth in the assay on HCT-15 colon was 89.1%; in the assay on HT29 colon, 97.7%; in the assay on SNB-75 CNS, 84.1%; in the assay with SNB-19 CNS, 106%; in the assay with PC-3 prostate, 99.6%; in the assay with SK-MEL-5 melanoma, 99.9%. In addition, the growth is 107% in the assay with UACC-62 melanoma; 103% in the assay with LOX IMVI melanoma; 98.6% in the assay with SK-MEL-28 melanoma; 105% in the assay with SK-MEL-2 melanoma; 102% in the assay with SN12C renal; 87.8% with UO-31 renal. The growth with TK-10 renal was 108%; with ACHN renal, 99.8%; in the assay on CAKI-1 renal, 94.2%; in the assay with A498 renal, 90.4%; in the assay with CCRF-CEM leukemia, 102%; in the assay with MOLT-4 leukemia it was 94.4%.
